{"source": "PubChem BioAssay (NCI)", "note": "“And” between values parts separate entries of the source, which are not always exact repeats. Equal values may be shown once. This is part of a sample that, as a whole, favours compounds with a hit. Of some 83,000 tested, about 20% had one in any assay.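 96-well plates, one dose, 48 hours. Percent growth reported; active if below 10.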 Values without a mark were called inactive. The source made the active and inactive calls.", "data": [{"tested_on": "HL-60(TB) leukemia", "assay": "NCI-60 one-dose screen, 48 h (100 = growth as untreated, 0 = no growth, -100 = all killed)", "settings": "10 µM unless noted", "values": [{"smiles": "OCC(O)C(O)CC1SCCS1", "note": "(centres undefined)", "growth": "46%"}, {"smiles": "COc1cc(-c2c3c(c(Br)n2Cc2ccccc2)-c2nc(N)sc2CC3)cc(OC)c1OC", "growth": "68.4%"}, {"smiles": "Cc1cn(-c2cc(NC(=O)c3cncc(C#Cc4cnc(N)c5ncccc45)c3)cc(C(F)(F)F)c2)cn1", "growth": "18.7%"}, {"smiles": "O=C(Nc1ncc(Cc2ccc(Cl)c(C(F)(F)F)c2)s1)c1ccc2nnsc2c1", "growth": "42.5%"}, {"smiles": "CC(=O)Nc1cc(S(=O)(=O)O)cc2cc(S(=O)(=O)O)c(N=Nc3ccccc3)c(O)c12", "growth": "109% and 94.3%"}, {"smiles": "O=C(/C=C\\c1ccnc2ccccc12)c1ccc([N+](=O)[O-])cc1", "growth": "47.1% and 30.4%"}, {"smiles": "CCCCCCC(C)CC1=C(O)c2ccccc2C(=O)C1=O", "note": "(centres undefined)", "growth": "37.5%"}, {"smiles": "COc1ccc2c(c1)C(=O)c1c-2c(OCCN(C)C)nc2cc(OC)c(OC)cc12", "growth": "89.9%"}, {"smiles": "COc1ccc(C(=O)N2N=C(c3ccc(F)cc3)CC2c2cn(-c3ccccc3)nc2-c2ccccc2)cc1", "note": "(centres undefined)", "growth": "32.5%"}, {"smiles": "CCOC(=O)C(C)(CSSCC(C)(NC(=O)c1ccc2ccccc2c1)C(=O)OCC)NC(=O)c1ccc2ccccc2c1", "note": "(centres undefined)", "growth": "98.8%"}, {"smiles": "O=C(CN1CCOCC1)N1CCOCC1", "growth": "101% and 109%"}, {"smiles": "COc1ccc(-c2nn(-c3ccccc3)cc2/C=C2\\SC(=O)NC2=O)cc1", "growth": "88.2%"}, {"smiles": "CC(C)CC(CC1=CCC2CC1C2(C)C)C1=C(O)C(C)(C)C(=O)C(C)(C)C1=O", "note": "(centres undefined)", "growth": "-45.3% (active)"}, {"smiles": "CC(=O)OC[C@]1(C)C=C2C(=O)[C@](C)(O)C3(CC3)C(C)=C2[C@H]1OC(C)=O", "growth": "96.4%"}, {"smiles": "CN1CCCC1c1cccnc1", "note": "(centres undefined)", "growth": "105%"}, {"smiles": "CCOC(=O)C1=NN(c2ccccc2)C(=O)/C1=C\\N1C(=O)CC(=O)NC1=S", "growth": "101%"}, {"smiles": "COc1ccc(C(CC(=O)c2ccc3c(c2)OCO3)C(=O)O)cc1OC", "note": "(centres undefined)", "growth": "101% and 99.7%"}, {"smiles": "Cn1ccnc1C(=O)C(=O)Nc1ccc(CC(=O)Nc2ccccc2)cc1", "growth": "107%"}, {"smiles": "CCNC(=S)NN", "growth": "100%"}, {"smiles": "CC(C)=C1C=C2CC[C@@H]3[C@](C)(CCC[C@@]3(C)C(=O)O)[C@H]2CC1", "growth": "105%"}, {"smiles": "NCCCCCC(=O)O", "growth": "114% and 92.6% and 77.6%"}, {"smiles": "Cc1ccc(C(=O)Nc2ccc(Cl)cc2C(=O)NCc2ccccc2)cc1", "growth": "51.9%"}, {"smiles": "COc1ccc2c(c1)C1(C(=O)N2)C(C#N)=C(c2ccccc2)Nc2c1c(-c1ccccc1)nn2-c1ccccc1", "note": "(centres undefined)", "growth": "3.96% (active)"}, {"smiles": "C=C1C(=O)O[C@H]2[C@H]1CC/C(COC(=O)NC1CCC(O)CC1)=C\\CC[C@@]1(C)O[C@@H]21", "note": "(some centres undefined)", "growth": "70.6% and 62.5%"}, {"smiles": "CCn1c2ccccc2c2cc(NC(=O)Nc3ccc([N+](=O)[O-])cc3C)ccc21", "growth": "18.7%"}, {"smiles": "CN1CCN(CCCN2c3ccccc3Sc3ccc(Cl)cc32)CC1", "growth": "98.9% and 50.7%"}, {"smiles": "CCn1c(Cc2ccccc2Nc2c(Cl)cccc2Cl)nnc1SCC(=O)Nc1ccccc1C(F)(F)F", "growth": "86.9%"}, {"smiles": "CCOc1nc(-c2ccccc2)cc2c(O)c(C(=O)N/N=C/c3ccccc3)[nH]c(=O)c12", "growth": "101%"}, {"smiles": "O=C1c2ccccc2-c2c1nc1ccccc1[n+]2[O-]", "growth": "101%"}, {"smiles": "CC(C)(C)c1ccc(S(=O)(=O)Oc2ccc3c4c(c(=O)oc3c2)CCCCC4)cc1", "growth": "52%"}, {"smiles": "CCC(=C(c1ccc(OCCN2CCCCC2)cc1)c1ccc(OCCN2CCCCC2)cc1)c1ccc(Cl)cc1", "growth": "-62.4% (active)"}, {"smiles": "COc1cc(/C=C2/C=C(c3ccccc3)N(CCc3ccc(S(N)(=O)=O)cc3)C2=O)cc(OC)c1OC", "growth": "86.7%"}, {"smiles": "CCCCCCN(CCCCCC)C(=N)c1ccnc2ccccc12", "growth": "43.2%"}, {"smiles": "CC(C)NCCCCCNc1cc(O)cc2cccnc12", "growth": "-43.6% (active)"}, {"smiles": "CC/C=C\\C[C@H]1C/C=C2/C(=O)C=C[C@@H]2C/C=C\\CCCC(=O)O1", "growth": "-27.2% (active)"}, {"smiles": "COC(=O)c1nc(N)nc(C(=O)OC)c1C(=O)c1ccc(OC)cc1", "growth": "115% and 65.7%"}, {"smiles": "Nc1ncnc2c1c(-c1ccc(Oc3ccccc3)cc1)nn2C[C@@H]1SSC[C@H]1O", "growth": "-27.5% (active)"}, {"smiles": "Cc1nc2c(=O)[nH]c(SCC(=O)Nc3cccc(F)c3)nc2[nH]c1=O", "growth": "105%"}, {"smiles": "CN(C)CCN1CCN(c2ncccc2C2Nc3ccccc3-n3cccc32)CC1", "note": "(centres undefined)", "growth": "98.7%"}]}]}
